For some assays here: Measured potencies and affinities stand elsewhere.

Common to all, as to design: scale not given: direction of the effect not stated beside the values
Assay [1] deals with Protein translocase subunit SecA (Escherichia coli (strain K12)) (UniProt P10408). Put plainly: Assay to Identify E. coli SecA ATPase Inhibitors. Particulars: 30 µM. Type of assay: functional.
The target of assay [2] is T1, Ubiquitin-activating enzyme e1, putative (Leishmania donovani (strain BPK282A1)) (UniProt E9BSI1).
T1 sequence (whole entry): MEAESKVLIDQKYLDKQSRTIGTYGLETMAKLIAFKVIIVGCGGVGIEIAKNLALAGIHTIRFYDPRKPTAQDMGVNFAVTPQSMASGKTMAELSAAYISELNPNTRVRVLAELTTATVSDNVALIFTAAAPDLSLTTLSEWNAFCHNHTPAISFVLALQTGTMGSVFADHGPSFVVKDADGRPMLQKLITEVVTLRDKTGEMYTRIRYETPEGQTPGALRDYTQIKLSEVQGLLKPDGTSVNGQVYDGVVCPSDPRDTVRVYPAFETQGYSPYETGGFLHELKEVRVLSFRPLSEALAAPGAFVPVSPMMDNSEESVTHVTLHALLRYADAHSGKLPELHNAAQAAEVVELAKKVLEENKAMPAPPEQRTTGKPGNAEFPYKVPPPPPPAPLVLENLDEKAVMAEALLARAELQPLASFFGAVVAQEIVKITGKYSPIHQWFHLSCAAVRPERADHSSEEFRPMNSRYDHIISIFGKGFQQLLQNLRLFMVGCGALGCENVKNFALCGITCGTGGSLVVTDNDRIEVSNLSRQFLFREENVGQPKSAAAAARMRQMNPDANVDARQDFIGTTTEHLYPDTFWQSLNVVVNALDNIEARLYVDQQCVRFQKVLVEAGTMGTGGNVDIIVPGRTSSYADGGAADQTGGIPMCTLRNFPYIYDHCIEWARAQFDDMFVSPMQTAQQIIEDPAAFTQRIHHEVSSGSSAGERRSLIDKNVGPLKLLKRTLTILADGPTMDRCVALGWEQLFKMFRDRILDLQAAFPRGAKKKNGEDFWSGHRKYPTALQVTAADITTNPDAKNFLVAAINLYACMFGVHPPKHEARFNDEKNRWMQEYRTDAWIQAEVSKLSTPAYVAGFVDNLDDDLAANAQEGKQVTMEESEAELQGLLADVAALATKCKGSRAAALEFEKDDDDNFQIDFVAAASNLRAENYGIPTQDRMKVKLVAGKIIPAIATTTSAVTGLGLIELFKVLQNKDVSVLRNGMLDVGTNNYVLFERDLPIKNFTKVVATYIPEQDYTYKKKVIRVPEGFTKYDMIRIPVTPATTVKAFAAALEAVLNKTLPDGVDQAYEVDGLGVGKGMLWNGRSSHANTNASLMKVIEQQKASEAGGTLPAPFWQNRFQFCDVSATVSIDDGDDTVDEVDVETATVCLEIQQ
Put plainly: Leishmania donovani Ubiquitin Activating Enzyme (LdE1). Conditions: 30 µM. Type of assay: functional.

For assay [3], the target named is AMP-activated protein kinase, AMPK (Homo sapiens) (UniProt P54646+O43741+P54619+Q9UGJ0+Q9Y478+Q13131+Q9UGI9). Put plainly: AMP-dependent Kinase enzyme assay. An in vitro enzyme assay that detects ADP turnover that is directly proportional to AMPK activity. This uses naive AMPK that is activated during the assay with MK-8722. The format is functional. Particulars: 30 µM.

Assay [4] concerns the target Sialic acid-binding Ig-like lectin 9 (Homo sapiens) (UniProt Q9Y336). Put plainly: Hs-Siglec9 ALPHAscreen SOP 20170721. Conditions: 10 µM. Background: Bead proximity is the source of the signal in Alpha formats.
The subject of assay [5] is Trypanosoma cruzi. Put plainly: Trypanosoma cruzi phosphomannomutase and mannose-1-phosphate guanylyltransferase assay. Particulars: 10 µM. Type of assay: functional.
Assay [6] concerns the target T2, Arginase-2, mitochondrial (Homo sapiens) (UniProt P78540).
T2 sequence (whole entry): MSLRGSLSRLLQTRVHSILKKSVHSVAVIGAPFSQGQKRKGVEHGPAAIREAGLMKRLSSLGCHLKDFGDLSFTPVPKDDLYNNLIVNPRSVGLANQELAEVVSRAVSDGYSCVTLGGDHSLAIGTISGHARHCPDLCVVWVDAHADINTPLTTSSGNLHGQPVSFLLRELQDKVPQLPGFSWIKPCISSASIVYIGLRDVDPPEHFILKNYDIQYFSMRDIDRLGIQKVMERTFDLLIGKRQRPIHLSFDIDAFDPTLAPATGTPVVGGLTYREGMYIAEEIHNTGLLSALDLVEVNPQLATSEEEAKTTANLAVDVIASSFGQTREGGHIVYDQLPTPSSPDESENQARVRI
The assay can be described thus: in vitro enzyme assay to detect the production of urea directly proportional to the activity of Arginase II. Note: in the data most compounds retested in dose-response had high values. The format is functional. Conditions: 33.3 µM.

Assay [7] deals with T3, Proteasome subunit beta (Trypanosoma cruzi) (UniProt O96673).
T3 sequence (whole entry): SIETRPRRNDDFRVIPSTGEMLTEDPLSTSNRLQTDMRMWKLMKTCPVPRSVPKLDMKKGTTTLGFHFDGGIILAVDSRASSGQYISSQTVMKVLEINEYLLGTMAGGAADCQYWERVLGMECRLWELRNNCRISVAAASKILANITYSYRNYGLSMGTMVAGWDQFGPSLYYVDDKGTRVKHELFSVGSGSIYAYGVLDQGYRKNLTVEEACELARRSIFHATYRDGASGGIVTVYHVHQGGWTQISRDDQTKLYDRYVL
Put plainly: Trypanosoma cruzi proteasome chymotrypsin-like activity (TcProtChymo) assay. Note: in the data most compounds retested in dose-response had high values. The format is functional. Conditions: 9.37 µM.

The species entered for assay [8] is Homo sapiens. The assay can be described thus: To identify inhibition of the IFN signalling (Jak-Stat) pathway via expression of an eGFP reporter gene under the control of an IFN-stimulated response element (ISRE) containing MxA promoter. The format is functional. Conditions: 30 µM. On the technique in general: A reporter such as luciferase makes a cellular process visible.

The target of assay [9] is T4, Tyrosyl-tRNA synthetase, putative (Trypanosoma cruzi (strain CL Brener)) (UniProt Q4DSP6).
T4 sequence (whole entry): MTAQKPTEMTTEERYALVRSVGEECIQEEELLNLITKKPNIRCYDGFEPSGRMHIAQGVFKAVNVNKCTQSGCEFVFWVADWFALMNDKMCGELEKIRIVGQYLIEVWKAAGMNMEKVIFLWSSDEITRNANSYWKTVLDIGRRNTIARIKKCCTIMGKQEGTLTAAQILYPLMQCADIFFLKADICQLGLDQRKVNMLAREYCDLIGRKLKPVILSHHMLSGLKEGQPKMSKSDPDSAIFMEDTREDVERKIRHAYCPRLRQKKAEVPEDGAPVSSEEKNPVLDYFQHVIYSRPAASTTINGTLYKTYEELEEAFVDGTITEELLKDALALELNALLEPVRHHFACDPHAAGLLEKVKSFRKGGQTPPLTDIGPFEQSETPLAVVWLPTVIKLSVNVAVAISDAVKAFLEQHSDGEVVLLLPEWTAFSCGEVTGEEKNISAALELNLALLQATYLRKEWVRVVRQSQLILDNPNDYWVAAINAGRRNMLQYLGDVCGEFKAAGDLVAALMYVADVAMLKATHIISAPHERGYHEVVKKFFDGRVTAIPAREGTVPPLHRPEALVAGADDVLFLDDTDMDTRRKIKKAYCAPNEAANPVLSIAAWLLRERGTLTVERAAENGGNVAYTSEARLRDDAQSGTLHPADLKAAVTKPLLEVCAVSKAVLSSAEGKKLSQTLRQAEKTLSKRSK
The assay can be described thus: Trypanosoma cruzi tyrosyl tRNA synthetase (TcYRS) _High Tyrosine SOP. Note: in the data most compounds retested in dose-response had high values. Particulars: 30 µM. The format is functional.

Assay [10] has as its target T4, Tyrosyl-tRNA synthetase, putative (Trypanosoma cruzi (strain CL Brener)). The assay can be described thus: Trypanosoma cruzi tyrosyl tRNA synthetase (TcYRS) SOP. The format is functional. Particulars: 30 µM.
The target of assay [11] is Chromo domain-containing protein 1 (Saccharomyces cerevisiae (strain ATCC 204508 / S288c) (Baker's yeast)) (UniProt P32657). The assay can be described thus: ScCHD-1 Enzyme Inhibition Assay. Note: in the data most compounds retested in dose-response had high values. The format is functional. Conditions: 30 µM.
Chromo domain-containing protein 1 (Saccharomyces cerevisiae (strain ATCC 204508 / S288c) (Baker's yeast)), sequence (P32657 whole entry, the tested form may be a part): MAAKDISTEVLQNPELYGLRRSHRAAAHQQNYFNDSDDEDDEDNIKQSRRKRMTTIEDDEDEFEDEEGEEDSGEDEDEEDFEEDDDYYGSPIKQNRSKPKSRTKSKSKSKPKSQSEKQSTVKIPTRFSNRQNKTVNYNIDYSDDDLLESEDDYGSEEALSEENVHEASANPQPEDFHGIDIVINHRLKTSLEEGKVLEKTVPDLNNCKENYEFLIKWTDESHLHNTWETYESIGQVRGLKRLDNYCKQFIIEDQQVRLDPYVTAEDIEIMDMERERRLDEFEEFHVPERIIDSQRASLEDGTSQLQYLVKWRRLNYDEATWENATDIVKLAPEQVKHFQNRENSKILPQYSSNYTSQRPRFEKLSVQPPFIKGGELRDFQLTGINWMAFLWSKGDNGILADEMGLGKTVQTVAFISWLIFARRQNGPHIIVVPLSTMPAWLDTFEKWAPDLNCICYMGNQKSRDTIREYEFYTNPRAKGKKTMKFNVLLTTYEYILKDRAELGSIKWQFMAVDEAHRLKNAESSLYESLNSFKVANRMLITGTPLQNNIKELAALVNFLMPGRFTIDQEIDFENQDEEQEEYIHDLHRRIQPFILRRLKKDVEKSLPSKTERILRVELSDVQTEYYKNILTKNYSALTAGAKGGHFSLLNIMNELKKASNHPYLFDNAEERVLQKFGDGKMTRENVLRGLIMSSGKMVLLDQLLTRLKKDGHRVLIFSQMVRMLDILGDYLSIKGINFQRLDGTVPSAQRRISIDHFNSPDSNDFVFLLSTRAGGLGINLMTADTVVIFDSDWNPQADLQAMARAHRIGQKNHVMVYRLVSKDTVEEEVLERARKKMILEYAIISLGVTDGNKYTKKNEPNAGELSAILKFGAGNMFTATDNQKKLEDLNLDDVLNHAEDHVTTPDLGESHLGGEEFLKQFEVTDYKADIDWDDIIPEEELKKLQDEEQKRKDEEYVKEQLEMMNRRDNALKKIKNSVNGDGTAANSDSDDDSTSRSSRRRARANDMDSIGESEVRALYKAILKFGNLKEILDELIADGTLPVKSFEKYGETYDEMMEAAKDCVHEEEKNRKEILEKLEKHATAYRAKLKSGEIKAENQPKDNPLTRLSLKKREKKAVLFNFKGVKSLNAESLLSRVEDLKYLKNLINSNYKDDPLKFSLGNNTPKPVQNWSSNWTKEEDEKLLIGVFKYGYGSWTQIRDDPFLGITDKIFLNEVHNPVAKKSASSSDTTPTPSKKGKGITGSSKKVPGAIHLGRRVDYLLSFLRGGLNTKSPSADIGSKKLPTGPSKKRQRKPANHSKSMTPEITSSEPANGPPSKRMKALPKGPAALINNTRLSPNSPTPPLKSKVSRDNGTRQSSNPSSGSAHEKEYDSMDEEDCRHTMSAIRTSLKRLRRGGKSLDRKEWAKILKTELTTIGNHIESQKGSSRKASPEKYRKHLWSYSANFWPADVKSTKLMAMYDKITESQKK

Sialic acid-binding Ig-like lectin 9 (Homo sapiens), sequence (Q9Y336 whole entry): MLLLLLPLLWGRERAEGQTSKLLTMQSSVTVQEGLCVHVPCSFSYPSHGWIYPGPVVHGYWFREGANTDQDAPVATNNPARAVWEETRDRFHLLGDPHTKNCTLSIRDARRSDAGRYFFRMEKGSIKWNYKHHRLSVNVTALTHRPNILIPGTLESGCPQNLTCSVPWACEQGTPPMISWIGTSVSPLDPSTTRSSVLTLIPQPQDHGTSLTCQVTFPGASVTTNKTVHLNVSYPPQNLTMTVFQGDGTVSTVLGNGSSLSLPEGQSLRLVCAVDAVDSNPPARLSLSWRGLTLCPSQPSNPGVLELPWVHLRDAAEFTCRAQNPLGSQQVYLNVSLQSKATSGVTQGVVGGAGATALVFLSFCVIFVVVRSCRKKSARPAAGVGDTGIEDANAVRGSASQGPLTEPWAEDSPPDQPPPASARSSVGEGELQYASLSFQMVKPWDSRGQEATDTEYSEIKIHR
Protein translocase subunit SecA (Escherichia coli (strain K12)), sequence (P10408 whole entry): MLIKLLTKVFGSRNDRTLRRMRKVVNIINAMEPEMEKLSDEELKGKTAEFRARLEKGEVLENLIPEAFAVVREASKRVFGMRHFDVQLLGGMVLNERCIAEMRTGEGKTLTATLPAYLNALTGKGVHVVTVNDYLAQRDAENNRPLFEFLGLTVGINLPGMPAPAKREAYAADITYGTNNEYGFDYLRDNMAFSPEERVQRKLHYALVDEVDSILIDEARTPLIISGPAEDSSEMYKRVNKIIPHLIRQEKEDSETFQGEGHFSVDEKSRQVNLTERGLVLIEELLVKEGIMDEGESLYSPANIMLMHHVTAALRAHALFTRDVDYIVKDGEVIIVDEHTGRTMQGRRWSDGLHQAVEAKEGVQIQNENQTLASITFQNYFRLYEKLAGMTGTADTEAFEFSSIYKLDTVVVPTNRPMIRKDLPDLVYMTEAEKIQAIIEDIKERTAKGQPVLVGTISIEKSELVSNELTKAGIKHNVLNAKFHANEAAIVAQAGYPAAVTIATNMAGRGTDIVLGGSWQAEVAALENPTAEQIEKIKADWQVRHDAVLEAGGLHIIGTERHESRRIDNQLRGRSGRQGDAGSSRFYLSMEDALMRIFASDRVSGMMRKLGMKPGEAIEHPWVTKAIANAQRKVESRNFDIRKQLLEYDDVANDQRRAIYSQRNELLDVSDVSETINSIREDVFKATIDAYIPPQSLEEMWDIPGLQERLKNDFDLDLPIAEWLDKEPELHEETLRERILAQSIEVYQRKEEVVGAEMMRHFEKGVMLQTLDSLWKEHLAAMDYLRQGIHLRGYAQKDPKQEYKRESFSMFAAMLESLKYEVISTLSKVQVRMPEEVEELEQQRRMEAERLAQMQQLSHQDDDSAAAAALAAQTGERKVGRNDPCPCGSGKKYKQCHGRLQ

As to `Cn1cc(C2CCCN2C(=O)Cc2n[nH]c3ccccc23)cn1` (stereo not given), the Percent Effect in assay [1] was -3.26%; in [2] it was 22.8%; in assay [3] it was 4.87%; in [4], -9.88%; in assay [5], 6.33%; in assay [6], 0.76%. Also, the Percent Effect in assay [7] was 13%; in assay [8], 7.84%; in assay [9], 6.4%; in assay [10] it was 21.5%; in [11], -11.7%.

Turning to `COc1cccc(OCC(=O)NS(=O)(=O)c2ccc(C)s2)c1`, the Percent Effect in assay [1] is -3.05%; in [2] it was 15.2%; in assay [3], -2.9%; in assay [4] it was -5.56%; in assay [5], 5.19%; in assay [6], 5.32%. Moreover, the Percent Effect in assay [7] is 10.4%; in assay [8], 15.6%; in assay [9] it was 2.46%; in [10] it was 16.5%; in assay [11] it was -4.35%.

As to `CC(=O)N1CCCCC1c1nc(N)ncc1-c1ccccc1` (stereo not given), the Percent Effect is -3.36% in assay [1]; 13.3% in assay [2]; 9.28% in assay [3]; -4.89% in assay [4]; 5.32% in [5]; 19.8% in assay [6]. The Percent Effect in [7] was 6.78%; in [8], 8.42%; in [9], 6.38%; in [10], 14.1%; in assay [11] it was -3.68%.

Take `CC[C@@]1(O)CCN(C(=O)c2ccc(SC)cc2)C[C@H]1O`: the Percent Effect was -4.3% in assay [1]; 4.17% in assay [2]; 0.43% in [3]; 1.71% in assay [4]; 6.9% in [5]; -0.442% in assay [6]. Besides, the Percent Effect in [7] is 10.9%; in assay [8] it was 3.45%; in assay [9], 4.21%; in [10], 5.13%; in assay [11] it was -3.41%.

Take `CC(C)COC(C)C(=O)NCc1cc(F)cc(F)c1` (stereo not given): the Percent Effect was -1.7% in assay [1]; 2.6% in assay [2]; 8.53% in assay [3]; 10.1% in assay [4]; 1.47% in assay [5]; 2.32% in assay [6]. In addition, the Percent Effect in [7] was -0.728%; in assay [8], 21.9%; in [9] it was 2.86%; in [10], 2.35%; in assay [11] it was -5.87%.

Take `O=C(Cn1ccc2ccccc21)NCc1ccc(C(=O)O)cc1`: the Percent Effect in [1] is -5.35%; in [2] it was 2.63%; in assay [3], 10.1%; in [4], 1.77%; in [5] it was -1.85%; in assay [6] it was 0%. The Percent Effect in [7] is 15.8%; in [8] it was -18.3%; in [9], -1.06%; in [10] it was 10.4%; in assay [11], -0.974%.

Turning to `O=C(Cc1ccsc1)NCC1OCCc2cn(CC3CC3)nc21` (stereo not given), the Percent Effect is -2.34% in [1]; 7.79% in assay [2]; 4.36% in assay [3]; -0.104% in assay [4]; -3.06% in assay [5]; 4.52% in assay [6]. The Percent Effect was 9.92% in [7]; 10.1% in assay [8]; 8.47% in [9]; 8.97% in [10]; -0.722% in assay [11].

On to `CN(C)CC(=O)N1CCOCC2(C1)CN(c1ccccc1)C(=O)CO2` (stereo not given), for which the Percent Effect in [1] was 1.58%; in [2], 8%; in [3] it was 11.2%; in assay [4] it was -1.53%; in assay [5] it was -4.05%; in assay [6], -56.8%. Moreover, the Percent Effect is 3.08% in [7]; -9.58% in assay [8]; 5.21% in [9]; -22.5% in [10]; -7.95% in assay [11].

With `Cn1ccc(C(=O)NC2CCN(c3ncccn3)CC2)cc1=O`, the Percent Effect in [1] is -2.08%; in assay [2], 13.5%; in assay [3], -7.39%; in [4], 7.92%; in assay [5] it was -0.0943%; in assay [6] it was 0.401%. In addition, the Percent Effect in [7] was 9.73%; in assay [8], 5.6%; in [9], 1.48%; in assay [10], 11.1%; in assay [11] it was -9.93%.

In the case of `CN(C(=O)CCNC(=O)NC1CCCCC1)c1ccccc1`, the Percent Effect was -3.57% in [1]; 21.1% in [2]; -2.45% in assay [3]; -10.2% in assay [4]; 3.21% in assay [5]; -1.18% in assay [6]. The Percent Effect is 14.3% in assay [7]; 8.02% in assay [8]; 3.19% in assay [9]; 13% in [10]; -0.404% in assay [11].

Values taken from ChEMBL document CHEMBL3988442, “University of Dundee, Small-Polar-MMV Screening Library” (2021).
